Source: PubChem
Sampled rows, rich in hits. Any-hit rate of the full collection: about 8%.
HT1080 IDH1KD tx – qHTS for induction of synthetic lethality in tumor cells producing 2HG: qHTS for the HT-1080-IDH1KD cell line; actives 2% (n = 360,000); Potency, µM (top dose mostly 46.1 µM), inactives show at the top dose activity, negative = toxicity, usual class: cytotoxic; HT-1080 IDH1 knockdown viability, ATP luminescence, 48 h;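 note: 0% = DMSO wells and -100% = cell-free medium wells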
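IDH1KD HT-1080 cells, 750/well, RPMI + 5% FBS; compound pinned after 2 h settling; 48 h, 37 °C; CellTiter-Glo luminescence; % activity normalised to DMSO and no-cell wells; curves fitted, classed by r2 and efficacy.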
KB-3-1 cytotox – qHTS assay for MDR1-selective chemotherapeutics: Primary screen using the parental adenocarcinoma cell KB-3-1; KB-3-1 viability, CellTiter-Glo ATP luminescence, 72 h; Potency, µM (highest dose often 46.1 µM), most hits filed as cytotoxic; actives 1.4% (n = 400,000); note: % is set by controls: 0 for no effect and ±100 for the full control effect; nearly all actives have a fitted effect of over 60% in size
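Parental KB-3-1 viability, qHTS format: 72 h compound exposure, 37 °C; CellTiter-Glo; media-only wells and DMSO plates as controls; concentration-effect fits on corrected data.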
HT1080-NT tox – qHTS for induction of synthetic lethality in tumor cells producing 2HG: qHTS for the HT-1080-NT fibrosarcoma cell line; actives 1.6% (n = 360,000); HT-1080-NT fibrosarcoma viability, CellTiter-Glo ATP luminescence, 48 h; Potency, µM (titrated, usually from 46.1 µM), for inactives: top-dose activity, negative = less viability, actives largely listed as cytotoxic;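 note: NT is the 2HG producing partner of a matched IDH1 knockdown line; 0% = DMSO-treated cells and -100% = media-only wells without cells; nearly all actives have a fitted effect of over 55% in size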
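Fibrosarcoma NT cells, 750 per well in 5% FBS RPMI, were exposed to compound for 48 hours. Viability: CellTiter-Glo luminescence.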
MCF10A rerep – A quantitative high throughput screen for small molecules that induce DNA re-replication in MCF 10a normal breast cells; MCF 10A DNA re-replication, Hoechst nuclear intensity, 48 h; Potency, µM (series often up to 46.1 µM), for the others: at the top dose activity, positive = re-replication, actives largely listed as activators; AID 624296, 2012; actives 2.9% (n = 350,000); note: % of control where 0% means no effect; nearly all actives have a fitted effect of over 50% in size
KB-V1 cytotox – qHTS assay for MDR1-selective chemotherapeutics: Primary screen using the drug-selected MDR subline cells KB-V1. Potency, µM (titrated, usually from 46.1 µM), hits mostly cytotoxic. actives 3.4% (n = 400,000). KB-V1 MDR cells viability, CellTiter-Glo, 72 h; note: % is set by controls: 0 for no effect and ±100 for the full control effect; nearly all actives have a fitted effect of over 60% in size
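Drug-selected KB-V1 cells, grown in DMEM lacking phenol red with 10% FBS, receive compound titrations; after three days at 37 degrees C, surviving cell ATP is quantified by CellTiter-Glo luminescence and responses normalized and curve-fitted.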
SW480 rereplic – A quantitative high throughput screen for small molecules that induce DNA re-replication in SW480 colon adenocarcinoma cells. SW480 DNA re-replication, Hoechst DNA content imaging, 48 h. AID 624297, 2012. actives 1.8% (n = 340,000). Potency, µM (titrated, usually from 46.1 µM), for inactives: at the top dose re-replication activation, actives largely listed as activators; note: % of control where 0% means no effect; nearly all actives have a fitted effect of over 55% in size
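First, 250 cells per well were seeded. Next, compound or vehicle (23 nL) was pinned in, plates sat 48 hr at 37 C. Finally Hoechst was added for 40 min before fluorescence scanning.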
The depositor's hits bear a star; [ ] = remark or other dose. Calls come from the whole dose curve; as a rule, active = well fitted curve in the direction sought with a large enough effect; inconclusive = small, poorly fitted or top-dose-only effect, or another doubt; inactive = no such curve, though single readings can be large; an effect the other way counts as inactive or inconclusive. Potency is the fitted concentration of half-maximal effect.

Results for COc1cc(OC)nc(C(NC(=O)C2CCN(Cc3c[nH]c4ccccc34)CC2)c2ccc(Cl)cc2)n1 (stereo unspecified) ?
HT1080 IDH1KD tx: -21.9%; KB-3-1 cytotox: inconclusive; HT1080-NT tox: 5.8µM*; KB-V1 cytotox: inconclusive

Results for CC(C)(C)C(=O)Nc1ccc(N2CCN(C(=O)c3cccs3)CC2)cc1 ?
HT1080 IDH1KD tx: 2.8%; KB-3-1 cytotox: inactive; HT1080-NT tox: 5.2%; KB-V1 cytotox: inactive

Results for CCOC(=O)c1sc2nc3n(c(=O)c2c1C)CCC(C)CC3 (stereo unspecified) ?
HT1080 IDH1KD tx: 0.0%; KB-3-1 cytotox: inactive; HT1080-NT tox: inconclusive; MCF10A rerep: 0.0%; KB-V1 cytotox: inactive; SW480 rereplic: -7.3%

How did CC(C)C[C@@H](CN1CCC[C@@H]1CN1C(=O)C(=O)NC[C@@H]1Cc1ccccc1)N1C[C@H](Cc2ccc(O)cc2)N(CC2CCCCCC2)C(=O)C1=O do in these assays?
HT1080 IDH1KD tx: inconclusive; KB-3-1 cytotox: inconclusive; HT1080-NT tox: inconclusive; MCF10A rerep: inconclusive; KB-V1 cytotox: inactive; SW480 rereplic: inconclusive

What do the screens show for `COc1ccc(C(=O)/C=C/C(=O)N(Cc2ccc(F)cc2)C(C(=O)NC2CCCCC2)c2ccncc2)c(O)c1` (stereo unspecified)?
HT1080 IDH1KD tx: -9.8%; KB-3-1 cytotox: inconclusive; HT1080-NT tox: -4.4%; MCF10A rerep: 8.8%; KB-V1 cytotox: 0.731µM*; SW480 rereplic: inconclusive

What do the screens show for `Nc1nonc1-c1nc2ccccc2n1CC(=O)Nc1ccccc1`?
HT1080 IDH1KD tx: inconclusive; KB-3-1 cytotox: inconclusive; HT1080-NT tox: inconclusive; MCF10A rerep: 9.8%; KB-V1 cytotox: inconclusive; SW480 rereplic: 11.6µM*

What do the screens show for `CCCN1CCN(CCCNC(=O)c2cc3c(=O)[nH]c4ccc(C)cc4c3s2)CC1`?
HT1080 IDH1KD tx: 25.9µM*; KB-3-1 cytotox: inactive; HT1080-NT tox: 20.6µM*; MCF10A rerep: 23.7%; KB-V1 cytotox: inactive; SW480 rereplic: 28.1%

What do the screens show for `O=C(C[C@H]1C[C@H](C(=O)N2CCOCC2)[C@@]2(CCC3CCCC3)c3[nH]c4cc(-c5ccco5)ccc4c3CCN2C1=O)NCC12CC3CC(CC(C3)C1)C2`?
HT1080 IDH1KD tx: -18.6%; KB-3-1 cytotox: inconclusive; HT1080-NT tox: -1.4%; MCF10A rerep: -3.3%; KB-V1 cytotox: inactive; SW480 rereplic: 5.6%

What do the screens show for `COc1ccc(Cl)cc1NC(=S)NCCSc1ccc(C)cc1`?
HT1080 IDH1KD tx: -5.8%; KB-3-1 cytotox: inactive; HT1080-NT tox: -1.7%; MCF10A rerep: 23.1µM*; KB-V1 cytotox: inactive; SW480 rereplic: -5.3%

How did c1ccc(N2CCCCC2)c(Nc2nc3ccccc3n3cnnc23)c1 do in these assays?
HT1080 IDH1KD tx: 0.8%; KB-3-1 cytotox: inconclusive; HT1080-NT tox: 13.3%; MCF10A rerep: 11.6µM*; KB-V1 cytotox: inactive; SW480 rereplic: -75.6%

What do the screens show for `CCCCNS(=O)(=O)c1ccc2nc(SCC(N)=O)[nH]c2c1`?
HT1080 IDH1KD tx: -3.1%; KB-3-1 cytotox: inactive; HT1080-NT tox: -12.6%; MCF10A rerep: 0.6%; KB-V1 cytotox: inactive; SW480 rereplic: inconclusive

What do the screens show for `COc1ccc(C(=O)N/C(=C\c2ccco2)C(=O)NCc2ccco2)cc1`?
HT1080 IDH1KD tx: 12.4%; KB-3-1 cytotox: inactive; HT1080-NT tox: inconclusive; MCF10A rerep: 1.1%; KB-V1 cytotox: inactive; SW480 rereplic: -1.0%

What do the screens show for `CCOC(=O)N1CCN(CC(=O)Nc2c(C(=O)OC)[nH]c3cc(C)ccc23)CC1`?
HT1080 IDH1KD tx: 2.2%; KB-3-1 cytotox: inactive; HT1080-NT tox: -2.2%; MCF10A rerep: 2.7%; KB-V1 cytotox: inactive; SW480 rereplic: -2.6%

Results for CC(C)=N/N=c1\scc(C)n1Cc1ccco1 ?
HT1080 IDH1KD tx: 1.4%; KB-3-1 cytotox: inactive; HT1080-NT tox: 1.9%; MCF10A rerep: 13.7%; KB-V1 cytotox: inactive; SW480 rereplic: -6.1%

How did Cc1ccc(NC(=S)NNC(=S)NNc2ccccc2)cc1C do in these assays?
HT1080 IDH1KD tx: -3.7%; KB-3-1 cytotox: inactive; HT1080-NT tox: -0.1%; KB-V1 cytotox: inactive

Results for CCOc1ccc(Nc2nc(Cc3nnc(SCC(=O)c4ccc(C)c(C)c4)o3)cs2)cc1 ?
HT1080 IDH1KD tx: inconclusive; KB-3-1 cytotox: inactive; HT1080-NT tox: inconclusive; MCF10A rerep: 12.6%; KB-V1 cytotox: 13µM*; SW480 rereplic: inconclusive

How did Cc1ccc(Cc2c(-c3ccco3)nc3ccc(C)cn23)cc1 do in these assays?
HT1080 IDH1KD tx: -29.0%; KB-3-1 cytotox: inactive; HT1080-NT tox: -18.3%; KB-V1 cytotox: inactive

What do the screens show for `Cc1cccc(N(CC(=O)NCc2ccc3c(c2)OCO3)C(=O)CCC(=O)Nc2ccccn2)c1C`?
HT1080 IDH1KD tx: -6.2%; KB-3-1 cytotox: inactive; HT1080-NT tox: -11.5%; MCF10A rerep: 9.8%; KB-V1 cytotox: inactive; SW480 rereplic: 0.1%

How did Cc1ccc(S(=O)(=O)N2CCN(C(=O)CN3CCc4ccccc4C3)CC2)cc1 do in these assays?
HT1080 IDH1KD tx: -6.3%; KB-3-1 cytotox: inactive; HT1080-NT tox: -0.6%; MCF10A rerep: 6.1%; KB-V1 cytotox: 4.11µM*; SW480 rereplic: 6.9%

What do the screens show for `CNc1cncc(-c2ccccc2CO)n1`?
HT1080 IDH1KD tx: 17.0%; KB-3-1 cytotox: inactive; HT1080-NT tox: 15.7%; KB-V1 cytotox: inactive

How did CCOC(=O)c1sc2nc(C)nc(NCc3ccc(F)cc3)c2c1C do in these assays?
HT1080 IDH1KD tx: 20.6µM*; KB-3-1 cytotox: inactive; HT1080-NT tox: 18.4µM*; MCF10A rerep: inconclusive; KB-V1 cytotox: inactive; SW480 rereplic: inconclusive

Results for COc1ccc(CNC(=O)c2ccc3c(Cl)c4c(nc3c2)CCCC4)c(OC)c1 ?
KB-3-1 cytotox: inactive; KB-V1 cytotox: inactive

How did COc1cc(SC)ccc1C(=O)NCCOc1ccc(C)c(C)c1 do in these assays?
HT1080 IDH1KD tx: -8.9%; KB-3-1 cytotox: inactive; HT1080-NT tox: -7.7%; MCF10A rerep: 5.4%; KB-V1 cytotox: 16.4µM*; SW480 rereplic: -1.4%

How did COc1cccc(CN2CCN(c3cccc(C(F)(F)F)c3)CC2)c1OC do in these assays?
HT1080 IDH1KD tx: -4.3%; KB-3-1 cytotox: inactive; HT1080-NT tox: 2.8%; MCF10A rerep: inconclusive; KB-V1 cytotox: 20.6µM*; SW480 rereplic: 14.9%

What do the screens show for `CCCNC(=O)c1ccc2c(=O)c(O)c(-c3cccc(Br)c3)[nH]c2c1`?
HT1080 IDH1KD tx: inconclusive; KB-3-1 cytotox: 11.6µM*; HT1080-NT tox: -14.5%; MCF10A rerep: -33.8%; KB-V1 cytotox: inactive; SW480 rereplic: -18.6%[9.22 µM]
